In all, about 3,200 compounds went through this assay and about 300 (9.4%) showed activity. Only a selection was taken, and actives are over-represented in it overall.
Test system: A673/TR/shEF
Test: cell viability (LOESS-normalised, relative to median of negative controls) (log2 ratio); higher = more viable cells (less compound effect), active = hit call of the paper (over 3 MAD below the median)
Settings: treatment time: 72 h
Summary of the method: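 A673/TR/shEF Ewing sarcoma cells were plated at 1,500 per well in 384-well plates and cultured with or without doxycycline, added 24 h before compounds, to induce EWS-FLI1 shRNA knockdown. Library compounds at two or more concentrations, alongside DMSO controls, were applied for three days. Cell viability was measured by CellTiter-Glo luminescence on an Envision reader. Readings were LOESS-corrected per plate, divided by the median of negative controls and log2-transformed, and hits were wells lying at least three median absolute deviations from the median of all screened wells.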

[1] = 0.25 µM, library screen: screen1, EWS-FLI1 expression: high (no doxycycline)
[2] = 0.25 µM, library screen: screen1, EWS-FLI1 expression: low (doxycycline-induced shRNA knockdown)
[3] = 2.5 µM, library screen: screen1, EWS-FLI1 expression: high (no doxycycline)
[4] = 2.5 µM, library screen: screen1, EWS-FLI1 expression: low (doxycycline-induced shRNA knockdown)
[5] = 0.25 µM, library screen: screen2, EWS-FLI1 expression: high (no doxycycline)
[6] = 0.25 µM, library screen: screen2, EWS-FLI1 expression: low (doxycycline-induced shRNA knockdown)
[7] = 2.5 µM, library screen: screen2, EWS-FLI1 expression: high (no doxycycline)
[8] = 2.5 µM, library screen: screen2, EWS-FLI1 expression: low (doxycycline-induced shRNA knockdown)

Measured: cell viability (log2)

CCCCOC(=O)c1ccccc1C(=O)OCc1ccccc1
inactive: [1] 0.109 | [2] 0.0867 | [3] 0.0605 | [4] 0.00546

C[C@@H]1c2cc(O)c(O)cc2CCN1C
inactive: [5] 0.203 | [6] 0.114 | [7] 0.129 | [8] 0.102

C[N+]1(C)C2CC(OC(=O)C(CO)c3ccccc3)CC1C1OC12 (stereo not drawn)
inactive: [1] 0.0929 | [2] 0.0137 | [3] 0.182 | [4] 0.0439

CC(C)(C)c1cc(C=C(C#N)C#N)cc(C(C)(C)C)c1O
active: [3] -1.1 | 25 µM, library screen: screen1, EWS-FLI1 expression: high (no doxycycline) -3.7 | 25 µM, library screen: screen1, EWS-FLI1 expression: low (doxycycline-induced shRNA knockdown) -2.45
inactive: 0.025 µM, library screen: screen1, EWS-FLI1 expression: high (no doxycycline) 0.176 | 0.025 µM, library screen: screen1, EWS-FLI1 expression: low (doxycycline-induced shRNA knockdown) 0.0512 | [1] 0.092 | [2] 0.0707 | [5] 0.104 | [6] 0.0526 | [4] -0.0795 | [7] 0.0132 | [8] 0.112

CCC1C2CC3[C@@H]4N(C)c5ccccc5[C@]45CC(C2[C@H]5O)N3[C@@H]1O (stereo partly drawn)
inactive: [1] 0.014 | [2] -0.00944 | [3] 0.104 | [4] 0.0619

CCC(=O)Nc1ccc(Cl)c(Cl)c1
inactive: [1] 0.114 | [2] -0.0209 | [3] 0.0655 | [4] 0.0703

CC(=O)[O][Hg][c]1ccccc1
inactive: [2] -0.147
active: [1] -0.557 | [3] -2.86 | [4] -2.46

NCC(=O)c1ccccc1
inactive: [1] 0.0631 | [2] 0.0462 | [3] 0.0615 | [4] -0.00509

CCCN1CCCC2Cc3[nH]ncc3CC21 (stereo not drawn)
inactive: [5] 0.135 | [6] 0.086 | [7] 0.231 | [8] 0.107

C[C@@H]1C[C@@H]([C@H](O)CC2CC(=O)NC(=O)C2)C(=O)[C@@H](C)C1
active: [3] -0.514 | [4] -0.278 | [7] -0.922 | [8] -0.399 | 25 µM, library screen: screen2, EWS-FLI1 expression: high (no doxycycline) -2.23 | 25 µM, library screen: screen2, EWS-FLI1 expression: low (doxycycline-induced shRNA knockdown) -1.54
inactive: 0.025 µM, library screen: screen2, EWS-FLI1 expression: high (no doxycycline) 0.156 | 0.025 µM, library screen: screen2, EWS-FLI1 expression: low (doxycycline-induced shRNA knockdown) 0.119 | [1] 0.141 | [2] 0.0197 | [5] 0.0548 | [6] 0.0334

COc1ccc(CN2CCN(Cc3cccc(OC)c3)CC2)cc1
inactive: [1] -9.1e-05 | [2] 0.123 | [3] 0.136 | [4] 0.0992

ClC(Cl)=C(c1ccc(Cl)cc1)c1ccc(Cl)cc1
inactive: [1] 0.0882 | [2] 0.047 | [3] 0.0599 | [4] 0.0669

CC[C@H]1CN2CC[C@H]1C[C@@H]2[C@@H](O)c1ccnc2ccc(OC)cc12
inactive: [1] 0.074 | [2] 0.121 | [3] 0.133 | [4] 0.0925

COc1cc(C[C@@H](C)N)c(OC)cc1I
inactive: [5] 0.178 | [6] 0.0876 | [7] 0.142 | [8] 0.145

CCCC1CCCCN1 (stereo not drawn)
inactive: [1] 0.115 | [2] 0.153 | [3] 0.172 | [4] 0.128

CC(Cc1ccc(O)cc1)NCC(O)c1cc(O)cc(O)c1 (stereo not drawn)
inactive: [1] 0.143 | [2] 0.0538 | [5] 0.23 | [6] 0.0381 | [3] 0.142 | [4] 0.063 | [7] 0.166 | [8] 0.00325

CCCCCCCCCCCCCC(=O)O[C@@H]1[C@@H](C)[C@@]2(O)[C@@H](C=C(CO)C[C@]3(O)C(=O)C(C)=C[C@@H]23)[C@@H]2C(C)(C)[C@]12OC(C)=O
active: [5] -0.184 | [6] -0.159 | [7] -0.478 | [8] -0.292

Oc1ccc2c3c1O[C@H]1c4[nH]c5ccccc5c4C[C@@]4(O)C(C2)N(CC2CC2)CCC314 (stereo partly drawn)
inactive: [5] 0.0893 | [6] 0.051 | [7] 0.0722 | [8] 0.0157

C[C@]12CCC3C(CC[C@H]4C[C@H](O)CC[C@]34C)C1CC[C@@H]2C(=O)CO (stereo partly drawn)
inactive: [5] 0.139 | [6] 0.0931 | [7] 0.0348 | [8] 0.0492

ClC1=C(Cl)C2(Cl)C3C(Cl)C(Cl)CC3C1(Cl)C2(Cl)Cl (stereo not drawn)
inactive: [1] 0.143 | [2] 0.19 | [3] 0.185 | [4] 0.0908

CC(N)C(O)c1ccc(O)c(O)c1 (stereo not drawn)
inactive: [1] 0.119 | [2] 0.0592 | [3] 0.146 | [4] 0.151

C#CCN[C@H](C)Cc1ccccc1
inactive: [5] 0.265 | [6] 0.101 | [7] 0.0823 | [8] 0.137

Reference: the supplement of paper PMC6089552
